# This is a sample that favours compounds with a hit; in the whole collection about 2.8% have one here.
# AHR act – activators of human aryl hydrocarbon receptor; P35869; AHR-responsive luciferase reporter cells, luminescence; activation, % at 5 µM; 320,000 compounds, 2.5% hits; AID 2796; in the data active = activation above about 47%;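 note: 0% = vehicle wells and 100% = reference agonist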
# PolyA inh – yeast polyadenylation inhibition. activity score, % at 12 µM. S. cerevisiae SKY197-pL101 polyadenylation reporter, beta-gal luminescence; efflux-impaired pdr1/pdr3 knockout yeast; score 100 = 6 SD above DMSO. 300,000 compounds, 0.02% hits;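 active = lowest replicate activity score at least 50, where 100 means six control SD above control mean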;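 note: yeast exposed to compound for 9 h at 30 °C; higher score means more reporter readthrough which indicates perturbed polyadenylation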
# pCIP destab – p/CIP protein destabilization. Q05BA5. F442A p/CIP-EGFP cells, EGFP fluorescence, 16 h. 290,000 compounds, 0.01% hits. decrease of EGFP signal, % at 10 µM;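 active = EGFP signal decrease of at least 30% at 10 µM or well 3 SD below plate mean, unless failing retest; inactive = the rest, including hits failing retest or dose response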
# Platelet DG rel – platelet dense granule release activity | human platelet-rich plasma, SFLLRN dense granule ATP release, luminescence | inhibition, %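 (compounds screened at 7.5 µM in platelet-rich plasma)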 | 300,000 compounds, 0.22% hits | AID 1663;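 active = mean replicate score, as percent of positive control, at or above 50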
# HIF act – HIF pathway transcriptional activation. U2OS HRE-luciferase reporter, luminescence; normalized: DMSO 0%, desferrioxamine 100%. activation, % at 7.5 µM (by protocol). 300,000 compounds, 0.32% hits. AID 1910;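 active = mean activation of at least 10% of the iron chelator positive control signal, with at least half of replicates also reaching 10%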
# * hit, by the source's call; ? = inconclusive; nt = no result given.
SMILES,AHR act,PolyA inh,pCIP destab,Platelet DG rel,HIF act
CCOc1ccccc1N=Nc1c(C)[nH]n(C(N)=S)c1=O,65*,-18,-15,-9,1
O=C(Cn1ncc2c([nH]c3ccccc32)c1=O)Nc1ccc(CN2CCCCC2)cc1,1,1,1,8,0
O=[N+]([O-])c1ccc(O)c(/C=N/n2cnc3ccccc32)c1,56*,-17,15,-8,2
COc1cc(NC(=S)Nc2cccc(C)n2)cc(OC)c1OC,69*,-1,11,2,0
O=C(c1ccc(CS(=O)(=O)c2c(Cl)cccc2Cl)o1)N1CCN(c2ccccn2)CC1,94*,-6,-18,-4,nt
O=C(Nc1ccc(Br)c(C(F)(F)F)c1)c1ccc(C(F)(F)F)cc1,18,-103,-5,-2,2
Cc1nc(N)sc1-c1csc(Nc2cccc(O)c2)n1,71*,-8,-2,2,1
O=C(CN1CCN(c2ccccc2)CC1)Nc1cccc([N+](=O)[O-])c1,5,7,-4,-2,-1
COc1ccc2[nH]c(C(=O)N/N=C/c3ccccc3OC)cc2c1,8,21,10,9,?
Cc1ccc(C2=NN(C(=O)CSc3nnnn3C)C(c3ccco3)C2)cc1 (centres undefined),-1,nt,nt,nt,nt
Cc1ccccc1-n1c(=O)cc(N2CCN(C(=O)c3ccco3)CC2)[nH]c1=O,1,-12,4,52*,0
COc1ccc(OC)c(NC(=O)CCc2nnc3ccc(NCc4ccco4)nn23)c1,9,-4,10,10,17*
CCN=C1SC(C(=O)Nc2ccccc2)CC(=O)N1CC (centres undefined),0,-8,-8,-3,0
CCOC(=O)c1c(C)[nH]c(C)c1C(=O)CSc1ncccn1,78*,4,-5,9,0
O=C(COC(=O)CCC(=O)c1ccc(F)cc1)Nc1ccc(Cl)cn1,17,nt,nt,nt,nt
CC(=O)c1cc2c(cc1NC(=O)Nc1cccc(Cl)c1)OCCO2,58*,8,-6,3,0
CN(CC(=O)NCC1CCCCC1)CC(=O)Nc1ccccc1Br,3,nt,nt,nt,nt
NC1=NC(c2cccc(Cl)c2)N(CCc2ccc(F)cc2)C(N)=N1 (centres undefined),2,-17,-10,12,-1
COc1ccccc1N(CC(=O)N/N=C/c1ccc(SC)cc1)S(C)(=O)=O,16,0,-8,1,0
O=C1C=C(c2ccc3c(c2)OCO3)C[C@@H](c2ccc3c(c2)OCO3)C1,61*,nt,nt,nt,nt
COC(=O)/C(=C\c1cc(OC)c(OC)c(OC)c1)c1nc2ccccc2[nH]1,2,-5,2,0,1
CC1CCN(C(=O)c2ccc3c(c2NCCO)C(=O)c2ccccc2C3=O)CC1,3,-18,-4,-5,-1
C=CCOc1c(Br)cc(CNc2ccc(NC(=O)CCC)cc2)cc1OCC,3,22,-7,-5,0
COc1ccc2oc(-c3ccc(NC(=O)c4ccc(N5CCOCC5)c([N+](=O)[O-])c4)cc3)nc2c1,-1,-15,-4,-6,0
O=C(c1ccccc1)c1cc2ccccc2oc1=O,49*,2,-2,-3,1
SMILES,AHR act,PolyA inh,pCIP destab,Platelet DG rel,HIF act
Cc1ccc2[nH]c3c(NCc4ccco4)ncnc3c2c1,57*,?,-13,-2,2
CCn1cc(Br)c(C(=O)NN)n1,50*,6,-43,1,3
Cc1ccc2nc(SCC(=O)NCc3ccco3)[nH]c2c1,77*,-1,-4,7,0
O=C(Nc1ccccn1)c1cc2ccccc2o1,28,-15,-2,?,-3
Cn1c2ccc(Br)cc2c2nnc(SCC(=O)O)nc21,54*,18,12,-5,-44
COc1ccc(-c2csc(NC(=O)/C(N=Nc3ccccc3)=C(\C)O)n2)cc1,48*,-6,-15,-1,0
CC(C)NC(=S)N=Nc1c(O)[nH]c2ccc([N+](=O)[O-])cc12,60*,-8,-7,7,0
O=C(NC1CCN(Cc2ccccc2)CC1)c1cccc(OC(F)F)c1,11,0,5,2,-8
CC(C)(C)c1ccc(C(=O)NNC(=O)CCc2ccccc2)cc1,3,-9,nt,1,0
CCCC(=O)N1CCN(c2nc3ccccc3s2)CC1,-2,-20,0,13,0
COc1c(Br)cc(Br)cc1C(=O)Nc1ccccc1N1CCCC1,nt,-8,-5,-4,-17
COc1ccc(NC(=S)NC(=O)Cc2ccccc2)c(OC)c1,48*,-18,-8,0,0
C/C(=N\Nc1nc(N2CCCCC2)nc(N2CCOCC2)n1)c1ccccc1O,5,2,-1,-1,0
S=c1nc(C2COc3ccccc3O2)[nH][nH]1 (centres undefined),0,10,4,-9,1
O=C(CN(C(=O)CCC(=O)Nc1nccs1)c1ccc(F)cc1)NCC1CCCO1 (centres undefined),2,-3,-1,-15,0
Cc1ccc2[nH]c(-c3cccc(F)c3)cc(=O)c2c1,50*,12,-7,1,4
COc1ccc(/C=N/Nc2ncnc3c2[nH]c2ccc(C)cc23)c(OC)c1OC,63*,-7,-6,8,-2
Cc1ccc(NCc2n[nH]c(=S)n2Cc2ccccc2)cc1Cl,nt,-17,-23,4,4
CCOc1cc(C2C3=C(CC(C)(C)CC3=O)N(C)C3=C2C(=O)CC(C)(C)C3)ccc1O,5,18,-19,11,1
CCCc1nc(NCc2ccccn2)c2nnn(Cc3ccccc3F)c2n1,1,4,-5,0,0
Cc1oc2c(c1C(=O)O)C(=O)c1ccccc1C2=O,11,-14,-6,1,1
O=C(Nc1ccccc1)Nc1cccc2nsnc12,23,-5,2,10,11*
N#CCSc1n[nH]c2nc3c(c(=O)n12)C1(CCCC1)Cc1ccccc1-3,52*,27,1,7,0
CCN1c2ccccc2NC2C1C(C(C)=O)C(=O)N2c1ccc(Cl)cc1 (centres undefined),83*,-17,-33,-2,0
O=C(CNS(=O)(=O)c1ccccc1)OCC(=O)c1c[nH]c2ccccc12,47*,nt,nt,nt,nt
Nc1nc2ncc(-c3ccsc3)c(N)n2n1,1,5,2,-1,0
CN(C(=O)COC(=O)/C=C/c1ccc(S(=O)(=O)N2CCc3ccccc32)cc1)C1CCS(=O)(=O)C1 (centres undefined),0,18,-15,-5,0
COc1ccc(OC)c(CCNC(=O)CC2Oc3ccccc3NC2=O)c1 (centres undefined),52*,-5,-11,1,nt

# High-throughput results (PubChem)
